One may read the inhibition as the drop in the measured response relative to a control, in per cent.

The test system of test [1] is TRPC4 beta (transient receptor potential cation channel C4), mouse. Description: activators of mouse TRPC4 channel, confirmation, cell-based, Fluo4 calcium, HEK293 TRPC4beta/mu-opioid, duplicates, 10 µM (AID 2426;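 active means fluorescence ratio normalized to control raised more than 50% in primary screen plus both repeat runs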). To be noted: Fluo4 calcium fluorescence, at 10 µM; hits give high values.
Test [2] has as its system transient receptor potential cation channel C4 beta (TRPC4), mouse. Nature of the test: activators of mouse TRPC4 channel, confirmation, cell-based, second round, Fluo4, HEK293 TRPC4beta/mu-opioid, 1 µM (AID 2461;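 active means primary screen active and over 50% activation in each of two duplicate runs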). The following applies: Fluo4 calcium fluorescence, at 1 µM; hits give high values.
In test [3] the test system is TRPC4 (transient receptor potential cation channel C4 beta), mouse. Nature of the test: positive allosteric modulators of mouse TRPC4, confirmation, cell-based, second round, Fluo-4, HEK293 TRPC4beta/mu-opioid, 1 µM (AID 2554;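 active means primary screen hit whose fluorescence ratio, in both repeats, exceeds the weak agonist control mean by 3 SD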). The following applies: DAMGO EC20, Fluo-4 calcium flux, at 1 µM; hits give high values. (In general: A change in cytosolic calcium serves as a functional read-out for many receptors and channels.)

Test [4] concerns TRPC4 beta (transient receptor potential cation channel C4), mouse. Nature of the test: positive allosteric modulators of mouse TRPC4, confirmation, cell-based, Fluo-4, HEK293 TRPC4beta/mu-opioid (AID 2555;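 active means primary screen hit whose calcium fluorescence ratio, in both repeats, exceeds the weak agonist control mean by 3 SD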). To be noted: DAMGO EC20, Fluo-4 calcium flux, at 10 µM; hits give high values.
For test [5], the target named is Short transient receptor potential channel 4 (Mus musculus) (UniProt Q9QUQ5). Description: inhibitors of mouse TRPC4 channel, confirmation, cell-based, Fluo4, HEK293 TRPC4beta/mu-opioid (AID 2636;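 active means calcium signal cut by more than 3 SD below the full-agonist control yet still positive, in both repeats and the earlier primary screen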). The following applies: DAMGO, Fluo4 calcium flux, at 10 µM; hits give high values.
Short transient receptor potential channel 4 (Mus musculus), sequence (Q9QUQ5 whole entry, looked up): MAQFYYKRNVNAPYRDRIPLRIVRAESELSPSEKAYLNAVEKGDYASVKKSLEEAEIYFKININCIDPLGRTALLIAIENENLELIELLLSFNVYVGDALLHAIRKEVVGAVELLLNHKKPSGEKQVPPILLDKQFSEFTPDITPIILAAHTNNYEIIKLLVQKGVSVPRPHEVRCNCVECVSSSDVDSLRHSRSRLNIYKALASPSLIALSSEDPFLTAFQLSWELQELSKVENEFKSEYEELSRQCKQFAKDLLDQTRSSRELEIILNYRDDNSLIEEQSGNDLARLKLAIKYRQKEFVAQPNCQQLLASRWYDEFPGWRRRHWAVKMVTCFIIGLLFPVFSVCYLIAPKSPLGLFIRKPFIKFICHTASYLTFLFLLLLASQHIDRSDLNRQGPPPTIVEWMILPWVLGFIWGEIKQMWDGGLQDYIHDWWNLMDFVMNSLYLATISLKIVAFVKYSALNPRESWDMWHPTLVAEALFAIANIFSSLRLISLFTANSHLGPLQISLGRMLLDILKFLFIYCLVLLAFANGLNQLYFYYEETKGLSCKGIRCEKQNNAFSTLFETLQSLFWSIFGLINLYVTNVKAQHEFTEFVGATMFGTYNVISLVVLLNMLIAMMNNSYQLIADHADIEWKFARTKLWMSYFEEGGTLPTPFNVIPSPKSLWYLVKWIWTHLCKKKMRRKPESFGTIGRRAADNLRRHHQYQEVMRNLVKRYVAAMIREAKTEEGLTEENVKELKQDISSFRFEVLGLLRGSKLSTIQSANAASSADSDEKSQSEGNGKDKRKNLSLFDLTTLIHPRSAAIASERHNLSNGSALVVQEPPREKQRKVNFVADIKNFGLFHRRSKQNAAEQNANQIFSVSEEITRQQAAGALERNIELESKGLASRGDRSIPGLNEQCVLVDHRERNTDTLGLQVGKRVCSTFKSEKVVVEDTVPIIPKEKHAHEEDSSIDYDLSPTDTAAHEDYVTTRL
For test [6] the target is unchanged. Description: inhibitors of mouse TRPC4 channel, confirmation, cell-based, second round, Fluo4, HEK293 TRPC4beta/mu-opioid, 1 µM (AID 2637;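 active means calcium signal ratio cut to more than 3 SD under the fully stimulated control mean yet still positive, in both repeats and the primary screen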;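 on inhibition: percent of integrated ratio relative to wells lacking test compound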). The following applies: Fluo4 calcium flux, DAMGO, at 1 µM; hits give high values.
For test [7] the target is unchanged. Nature of the test: mouse TRPC4 channel activators, dose response, cell-based, HEK293 TRPC4/mu-opioid, Fluo-4 calcium (AID 434937;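 active means primary screen activator hit with a dose response curve and TRPC4 channel activation at any tested dose; inactive means no activation, no dose response, or not a primary hit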).
The target is the same in test [8]. Description: TRPC4 positive allosteric modulators, dose response, cell-based, HEK293 TRPC4/mu-opioid, Fluo-4 calcium, EC20 DAMGO (AID 434941;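 active means earlier screen potentiator hit that boosts the TRPC4 ion channel at some dose, with a dose response; inactive means no potentiation, no dose response, or not a prior hit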;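 further: calcium entry triggered by an EC20 dose of DAMGO at the co-expressed mu-opioid receptor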).
For test [9] the target is unchanged. Description: mouse TRPC4 channel inhibitors, dose response, cell-based, HEK293 TRPC4/mu-opioid, Fluo-4 calcium (AID 434942;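 active means primary screen inhibitor hit that blocks the TRPC4 channel at some tested dose, yielding a dose curve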).
Test [10] concerns the target Short transient receptor potential channel 6 (Mus musculus) (UniProt Q61143). Nature of the test: inhibition of mouse TRPC6 channel, confirmation, selectivity assay for TRPC4 inhibitor project, cell-based, HEK293, membrane potential dye, duplicate (AID 434948;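 active means active in primary screen and both duplicates, each dropping signal beyond three positive-control SD with fluorescence still positive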). To be noted: HEK293 TRPC6, membrane potential dye fluorescence, at 10 µM, stimulated with maximal-effect acetylcholine; hits give high values.

Test [11] has the same target. Description: activation of mouse TRPC6 channel, confirmation, selectivity assay for TRPC4 activator project, cell-based, HEK293, membrane potential dye, duplicate (AID 434950). The following applies: HEK293 TRPC6, membrane potential fluorescence, at 10 µM; hits give high values.
The target is the same in test [12]. Description: TRPC6 potentiation by TRPC4 potentiator hits, confirmation, selectivity assay for TRPC4 potentiator project, HEK293 cells, membrane potential dye, duplicate (AID 434952;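 active means compound raising the membrane signal above positive-control mean plus 3 SD in both repeats, and a primary screen hit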). To be noted: HEK293 TRPC6, membrane potential dye fluorescence, at 10 µM, maximal acetylcholine added after compound; hits give high values.
In test [13] the target is Short transient receptor potential channel 4 (Mus musculus) (UniProt Q9QUQ5). Nature of the test: calcium flux activators in TRPC4/5HT1a cells, counter-screen for TRPC4 activator project, cell-based, second counter screen, HEK293 TRPC4/5HT1a, Fluo-4 (AID 434977;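 active means calcium signal rise above buffer-control mean plus 5 SD in both duplicates, and also a hit in the primary screen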). To be noted: Fluo-4 calcium flux, at 10 µM; hits give high values.
A short description of test [14]: calcium flux inhibitors in TRPC4/5HT1a cells, confirmation, counter-screen for TRPC4 inhibitor project, cell-based, second counter screen, HEK293 TRPC4/5HT1a, Fluo-4 (AID 434978;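 active means primary screen active whose calcium signal fell more than 3 SD beyond the full-serotonin control mean in both duplicate plates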;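 further: serotonin given first at submaximal then at maximal dose after compound preincubation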). To be noted: Fluo-4 calcium flux, at 10 µM, serotonin added to trigger calcium flux; hits give high values.
Test [15] concerns TRPC4 (mouse), co-expressed with 5HT1a in HEK293. Description: calcium flux potentiators in TRPC4/5HT1a cells, confirmation, counter-screen for TRPC4 potentiator project, cell-based, second counter screen, HEK293 TRPC4/5HT1a, Fluo-4 (AID 434979;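 active means signal rise over 3 SD above mean of control wells given weak agonist, in both repeats and first screen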). The following applies: Fluo-4 calcium flux, at 10 µM, serotonin added at its EC20 dose; hits give high values.
A short description of test [16]: calcium flux activation in mu-opioid HEK293 cells, confirmation, counter-screen for TRPC4 activator project, cell-based, HEK293 mu-opioid receptor line (AID 449723;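 active means hit in primary screen, with calcium signal over 5 SD above buffer well mean in both duplicates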;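 further: counter screen cells carry the mu-opioid receptor alone and lack TRPC4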). To be noted: Fluo-4 calcium fluorescence, at 10 µM; hits give high values.
Test [17] can be described thus: calcium flux enhancement in mu-opioid HEK293 cells, confirmation, counter-screen for TRPC4 allosteric potentiator project, cell-based, HEK293 mu-opioid receptor line (AID 449724;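 active means calcium signal rise more than 3 SD above the low-dose agonist control mean, in both duplicate plates and the primary screen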;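 further: HEK293 cells carrying mu-opioid receptor only with no TRPC4 channel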). To be noted: Fluo-4 calcium flux, at 10 µM, compound added before EC20 DAMGO stimulus; hits give high values.

Structures are written as SMILES. For part of these data: Potency and affinity values are given separately. Calls of active or inactive are those of the source.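 How the source made its calls, unless noted: active means membrane potential signal rise above negative control mean plus 3 SD in both duplicates, also active in the earlier TRPC4 screen; inactive means the rest.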

Short transient receptor potential channel 6 (Mus musculus), sequence (Q61143 whole entry, looked up): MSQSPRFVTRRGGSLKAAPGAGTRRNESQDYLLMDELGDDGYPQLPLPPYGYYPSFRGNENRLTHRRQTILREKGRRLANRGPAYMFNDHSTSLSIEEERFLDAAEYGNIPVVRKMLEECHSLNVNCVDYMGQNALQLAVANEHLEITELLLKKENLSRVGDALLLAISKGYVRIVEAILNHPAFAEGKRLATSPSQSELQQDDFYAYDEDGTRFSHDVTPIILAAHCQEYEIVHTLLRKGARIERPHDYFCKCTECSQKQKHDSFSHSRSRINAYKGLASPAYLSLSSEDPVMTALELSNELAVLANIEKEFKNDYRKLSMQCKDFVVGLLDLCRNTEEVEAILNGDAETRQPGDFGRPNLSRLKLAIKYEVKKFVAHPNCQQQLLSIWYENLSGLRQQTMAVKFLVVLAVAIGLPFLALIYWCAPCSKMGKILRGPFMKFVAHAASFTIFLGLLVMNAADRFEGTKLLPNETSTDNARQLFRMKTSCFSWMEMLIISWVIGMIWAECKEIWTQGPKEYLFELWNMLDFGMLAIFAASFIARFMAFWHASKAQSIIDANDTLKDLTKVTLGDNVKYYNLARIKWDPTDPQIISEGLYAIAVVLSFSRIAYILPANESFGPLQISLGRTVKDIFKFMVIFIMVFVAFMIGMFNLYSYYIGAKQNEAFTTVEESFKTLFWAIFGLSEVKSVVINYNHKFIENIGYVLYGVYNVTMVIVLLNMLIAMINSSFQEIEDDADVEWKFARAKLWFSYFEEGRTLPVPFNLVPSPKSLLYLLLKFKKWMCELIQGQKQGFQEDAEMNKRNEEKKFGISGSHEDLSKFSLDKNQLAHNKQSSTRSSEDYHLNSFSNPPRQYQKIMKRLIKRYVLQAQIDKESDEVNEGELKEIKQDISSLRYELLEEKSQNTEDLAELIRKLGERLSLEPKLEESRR

`CCc1cc2c3c(c(=O)oc2cc1OCC(=O)OC)CCCC3`: the outcome in test [1], in test [2], in [3], in test [4], in test [5] and in test [6] was inactive. In addition, the outcome in test [7], in test [8], in test [9], in [10], in test [11] and in test [12] was inactive. For the same compound, the result in [13], in [14], in [15], in [16] and in [17] was inactive.

With `COC(=O)C1=C(C)NC2=C(C(=O)c3ccccc32)C1c1ccc(-c2ccc(C(=O)O)cc2)o1` (stereo not given), the outcome in test [1], in [2], in test [3], in test [4], in test [5] and in test [6] was inactive. The result in test [7], in test [8], in [9], in test [10], in test [11] and in test [12] was inactive. Also, the result in test [13], in test [14], in test [15] and in test [16] was inactive. In addition, the activation in test [17] is 1780% (active).

For `CC(C)(C)n1cnc2cc(NCc3ccc(Br)cc3)ccc21`, the result in test [1], in test [2], in test [3], in test [4], in [5] and in [6] was inactive. The result in [7], in [8], in test [9], in test [10], in [11] and in test [12] was inactive. For the same compound, the outcome in test [13], in [14], in [16] and in test [17] was inactive. The potentiation in test [15] was 8.63% (active).

As to `O=[N+]([O-])c1cccc(CSc2nnc(Cc3ccccc3)n2-c2ccc(F)cc2)c1`, the outcome in test [1], in test [2], in test [3], in [4], in [5] and in test [6] was inactive. Further, the outcome in test [7], in test [8], in [9], in test [10], in [11] and in [12] was inactive. For the same compound, the result in [13], in test [14], in test [15], in [16] and in test [17] was inactive.

Consider `CCCCN(C)C(=O)Cn1ncc2c3ccccc3n(CCC)c2c1=O`, for which the result in [1], in test [2], in [3], in test [5], in test [6] and in [7] was inactive. The result in test [8], in test [9], in [10], in test [11], in test [12] and in test [13] was inactive. The outcome in test [14], in test [16] and in test [17] was inactive. Besides, the potentiation in test [4] is 37% (active); in test [15] it was 42.7% (active).

Turning to `COc1ccccc1OCC(=O)Nc1ccc(Cl)cc1`, the result in test [1], in test [2], in test [3], in test [4], in test [7] and in test [8] was inactive. In addition, the outcome in [9], in test [10], in test [11], in test [12], in test [13] and in test [14] was inactive. For the same compound, the result in test [15], in test [16] and in test [17] was inactive. The results for the inhibition in [5] and in test [6] were 52% (active) and 41% (active), respectively.

With `Cc1c(CCOC(=O)c2ccccc2)sc[n+]1CC(=O)c1ccc(Br)cc1`, the outcome in [1], in test [2], in [3], in test [4], in test [5] and in test [6] was inactive. Moreover, the result in [7], in [8], in test [9], in test [10], in test [11] and in [12] was inactive. The outcome in test [13], in [14], in test [15], in [16] and in [17] was inactive.

As to `Cc1ccc(CNC(=O)CCC2CCCN(Cc3cc4ccccc4o3)C2)o1` (stereo not given), the result in test [1], in test [2], in test [3], in test [4], in [5] and in test [6] was inactive. The outcome in test [7], in [8], in test [9], in [10], in test [11] and in test [12] was inactive. For the same compound, the result in test [13], in [14], in [15], in [16] and in test [17] was inactive.

`CCN1CCN(c2nc(N)c([N+](=O)[O-])c(Nc3ccc(C)c(C)c3)n2)CC1`: the outcome in test [1], in [2], in test [3], in test [4], in [5] and in [6] was inactive. Further, the result in [7], in test [8], in [9], in test [10], in test [11] and in [12] was inactive. Besides, the result in [13], in [14], in [16] and in test [17] was inactive. The potentiation in test [15] is 10.5% (active).

Consider `Cc1nn2c(N3CCN(C)CC3)c3c(nc2c1-c1ccccc1)CCCC3`, for which the result in test [1], in test [2], in [3], in [4], in test [5] and in test [6] was inactive. Further, the result in [7], in test [8], in [9], in test [10], in test [11] and in [12] was inactive. Also, the outcome in test [13], in test [14], in [15], in [16] and in test [17] was inactive.

As to `CCCC1C(=O)Nc2ccccc2N1C(=O)c1ccc(C(C)(C)C)cc1` (stereo not given), the result in [1], in test [2], in [3], in [4], in test [5] and in test [6] was inactive. Besides, the outcome in test [7], in test [8], in test [9], in test [10], in test [11] and in [12] was inactive. The result in test [13], in test [14], in [16] and in test [17] was inactive. The potentiation in [15] is 30.4% (active).

In the case of `Oc1ccc(-c2[nH]ncc2-c2ccc(Br)cc2)c(O)c1`, the result in test [1], in test [2], in [3], in test [4], in test [5] and in test [6] was inactive. Besides, the outcome in test [7], in [8], in [9], in test [10], in [11] and in test [12] was inactive. In addition, the result in [13], in [14], in [15], in test [16] and in test [17] was inactive.

With `CC(=O)n1cc([C@@H]2C=C(C(=O)NCc3ccccc3)O[C@H](OCc3ccc(CO)cc3)C2)c2ccccc21`, the outcome in [1], in [2], in test [3], in test [4], in test [5] and in test [6] was inactive. Besides, the result in [7], in test [8], in test [9], in test [10], in [11] and in test [12] was inactive. For the same compound, the result in test [13], in test [14], in [16] and in test [17] was inactive. Besides, the potentiation in test [15] was 14.7% (active).

Consider `COc1cccc(N2C(=O)CC(N3CCN(CCN=CC4=C(O)CC(C)(C)CC4=O)CC3)C2=O)c1` (stereo not given), for which the outcome in [1], in test [2], in [3], in test [4], in test [5] and in test [6] was inactive. Besides, the result in [7], in [8], in [9], in test [10], in test [11] and in test [12] was inactive. Also, the outcome in [13], in [14], in test [16] and in [17] was inactive. Moreover, in test [15], the potentiation was 15.8% (active).

For the compound `Cc1ccc(/C=N/NC(=O)C2COc3ccccc3O2)s1` (stereo not given), the outcome in [1], in test [2], in test [3], in test [4], in test [5] and in [6] was inactive. Besides, the outcome in test [7], in test [8], in [9], in test [10], in [11] and in [12] was inactive. Further, the result in test [13], in [14], in [16] and in test [17] was inactive. Also, in test [15], the potentiation is 22.2% (active).

Source of the values: PubChem BioAssay.
